According to PubChem BioAssay AID1259421 (Broad Institute, 2018):
Several values for one entry are separate records, joined by “and”; a condition that tells them apart may be missing. Identical values can stand only once. About 610 (9.5%) of roughly 6,400 compounds were called active. The sample holds actives, similar compounds and a random draw of the others, so the mix is not that of the screen. Cut-off read from the data, not from the text of the source: active = activity change below about -70%; inconclusive = no clear call, values can overlap the other calls; inactive = above that.

Assay: T. gondii ME49Luc in HeLa cells, luciferase assay, 72 h, no IFN-y (AID 1259421)
Conditions: hits give low values, concentration not given here

Q: With `c1cncc(C2CCCCN2)c1` (configuration not stated) as the molecule, how does the activity change, negative = inhibition read?
A: 9.05% (inactive) and -25.4% (inactive)

Q: Which activity change, negative = inhibition does the source give for `OC1(c2ccc(Cl)cc2)c2ccccc2C2=NCCN21` (configuration not stated) here?
A: 22.1% (inactive)

Q: For `CC(C)(C)c1cc(C=C(C#N)C#N)cc(Br)c1O`, which activity change, negative = inhibition is on record?
A: -39.2% (inactive)

Q: With `NCCc1cccc(O)c1` as the molecule, how does the activity change, negative = inhibition read?
A: -9.36% (inactive)

Q: For `CCCC1CC2=CC(=O)CCC2(C)C2CCC3(C)C(CCC3(O)CCC(=O)O)C12` (configuration not stated), which activity change, negative = inhibition is on record?
A: 13% (inactive)

Q: For `c1ccc2c(c1)sc1ccccc12`, which activity change, negative = inhibition is on record?
A: -5.87% (inactive)

Q: With `CN(C)CCNc1nc2cc(O)ccc2c2c1C(=O)c1ccccc1-2` as the molecule, how does the activity change, negative = inhibition read?
A: -85.6% (active)

Q: Which activity change, negative = inhibition does the source give for `O=C1CCCC2C3CC(CN12)[C@@H]1CCCCN1C3` (some centres not stated) here?
A: 14.8% (inactive) and -1% (inactive)

Q: Which activity change, negative = inhibition does the source give for `C[C@]12CC[C@@H](O)C[C@@H]1CC[C@@H]1[C@@H]2CC[C@]2(C)C(=O)CC[C@@H]12` here?
A: 9.11% (inactive)

Q: For `CC1(C)C2C[C@@H](O)[C@]3(C)C(CC[C@@]4(C)[C@H](c5ccoc5)OC(=O)[C@H]5O[C@]543)[C@@]2(C)[C@@H](O)C[C@H]1O` (some centres not stated), which activity change, negative = inhibition is on record?
A: 4.33% (inactive)

Q: Which activity change, negative = inhibition does the source give for `Cc1nnc2n1-c1ccc(Cl)cc1C(c1ccccc1Cl)=NC2` here?
A: 18.7% (inactive)

Q: With `COc1cc([C@@H]2c3cc4c(cc3[C@@H](O)C3COC(=O)C32)OCO4)cc(OC)c1O` (some centres not stated) as the molecule, how does the activity change, negative = inhibition read?
A: -8.26% (inactive)

Q: With `Cc1ncc(CNC(=O)N(CCCl)[NH2+][O-])c(N)n1` as the molecule, how does the activity change, negative = inhibition read?
A: 18.6% (inactive)

Q: Which activity change, negative = inhibition does the source give for `C[Se]C[C@H](N)C(=O)O` here?
A: 10.4% (inactive)

Q: With `C=C1[C@@H](C)[C@H]2[C@H](Cc3ccccc3)NC(=O)[C@]23OC(=O)/C=C\[C@H](O)CCC[C@@H](C)C/C=C/[C@H]3[C@@H]1O` as the molecule, how does the activity change, negative = inhibition read?
A: -85.5% (active)

Q: For `CC(=O)O[C@@H]1C[C@@]2(C)[C@H](c3ccoc3)C[C@H]3O[C@]32[C@]2(C)C(=O)C(=O)C3C(C)(C)C(=O)C=C[C@]3(C)C12` (some centres not stated), which activity change, negative = inhibition is on record?
A: -89.9% (active)

Q: Which activity change, negative = inhibition does the source give for `N#CC(C#N)=NNc1cccc(Cl)c1` here?
A: 9.63% (inactive)

Q: With `C[C@]1(O)CC[C@H]2[C@@H]3CCC4=CC(=O)CC[C@]4(C)[C@@]3(F)[C@@H](O)C[C@@]21C` as the molecule, how does the activity change, negative = inhibition read?
A: 2.26% (inactive)

Q: With `CCCN1CCCC2Cc3[nH]ncc3CC21` (configuration not stated) as the molecule, how does the activity change, negative = inhibition read?
A: 1.31% (inactive)

Q: Which activity change, negative = inhibition does the source give for `CC1=C[C@H]2[C@]3(O)[C@H](C)[C@@H](O)[C@@]4(O)[C@H]([C@@H]3C=C(CO)C[C@]2(O)C1=O)C4(C)C` here?
A: -3.08% (inactive)

Q: With `CC(=O)O[C@@H]1CC2C(C)(C)C(=O)C=C[C@]2(C)C2CC[C@]3(C)C(=CC(=O)O[C@H]3c3ccoc3)[C@@]21C` (some centres not stated) as the molecule, how does the activity change, negative = inhibition read?
A: -83.5% (active)

Q: Which activity change, negative = inhibition does the source give for `CCCCCCCCCOc1ccc2[nH]cc(CCN)c2c1` here?
A: 7.94% (inactive)

Q: For `CCN1C[C@]2(COC)CCC(OC)[C@@]34C5C[C@]6(O)[C@H](OC(=O)c7ccc(OC)cc7)C5[C@@](OC(C)=O)(C[C@H]6OC)[C@@H]([C@H](OC)C23)[C@@H]14` (some centres not stated), which activity change, negative = inhibition is on record?
A: -1.07% (inactive)

Q: With `NC(=O)C[S@@](=O)C(c1ccccc1)c1ccccc1` as the molecule, how does the activity change, negative = inhibition read?
A: 3.02% (inactive)

Q: For `Cc1o[nH]c(=O)c1C[C@H](N)C(=O)O`, which activity change, negative = inhibition is on record?
A: 13.1% (inactive)

Q: With `CCCC(C)(COC(N)=O)COC(N)=O` as the molecule, how does the activity change, negative = inhibition read?
A: 8.01% (inactive)

Q: Which activity change, negative = inhibition does the source give for `CC(C)C1(NC(=O)C2CC3c4cccc5[nH]cc(c45)CC3N(C)C2)OC2(O)C3CCCN3C(=O)C(Cc3ccccc3)N2C1=O` (configuration not stated) here?
A: -21.5% (inactive)

Q: For `C(=C\c1ccccc1)/CN1CCN(CCOC(c2ccccc2)c2ccccc2)CC1`, which activity change, negative = inhibition is on record?
A: -4.36% (inactive) and -26.8% (inactive) and -5.08% (inactive)

Q: Which activity change, negative = inhibition does the source give for `CC(C)(C)c1cc(C=C(C#N)C#N)cc(C(C)(C)C)c1O` here?
A: -90.8% (active) and -88.7% (active)

Q: With `CCCCC1(C2CCCC2)Cc2cc(OCCCC(=O)O)c(Cl)c(Cl)c2C1=O` (configuration not stated) as the molecule, how does the activity change, negative = inhibition read?
A: -6.67% (inactive)

Q: For `CCCCC/C=C\C/C=C\C/C=C\C/C=C\CCCC(=O)Nc1ccc(O)cc1`, which activity change, negative = inhibition is on record?
A: -78.5% (active)

Q: For `CN1CCC2(c3cccc(O)c3)Cc3nc4ccccc4cc3CC2C1` (configuration not stated), which activity change, negative = inhibition is on record?
A: -1.33% (inactive)
